The full list was thinned out, with hits kept by preference.
ClpP mod: qHTS Assay for Activators of ClpP; purified B. subtilis ClpP, FRET peptide cleavage, 20 min; Potency, µM (doses to about 57.5 µM), for inactives: top-dose activity change, negative = active; hit rate 1.9% among 340,000; AID 651965, 2013; active means well fitted falling curve with a large enough effect; inconclusive means small, poorly fitted or top-dose-only effect; inactive means no such curve, though single readings can be large or run the other way; further: potency means the concentration at half of the fitted maximal effect; the source files actives as falling curves though it sought activators and does not explain the sign; nearly all actives have a fitted effect of over 65% in size
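Purified B. subtilis ClpP, 10 microg/mL final in Tris/HCl pH8 with KCl, BSA, glycerol and Tween-20, cleaved an Abz/nitrotyrosine-quenched decapeptide. Fluorescence (ex 320, em 430) was read at 0 and 20 min at room temperature. Delta was normalized to 5.8 microM ADEP and DMSO/no-enzyme controls.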
Anesthetic bind: qHTS Assay for Identification of Novel General Anesthetics; AID 485281, 2010; hit rate 0.074% among 350,000; apoferritin/1-aminoanthracene competitive binding, fluorescence; Ferritin light chain (Equus caballus), P02791; Potency, µM (doses to about 77.5 µM), for the others: top-dose activity change, negative = displacement, actives largely listed as inhibitors; further: potency means the concentration at half of the fitted maximal effect; on the % scale 0 is the no-effect control and ±100 the full control effect; nearly all actives have a fitted effect of over 20% in size
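Steps: apoferritin (10 uM) was premixed with half-saturated 1-AMA in PBS, compounds were pin-transferred, plates stood 10 min at room temperature, fluorescence was read at 380/535 nm, and curves were fitted with a Hill equation.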
a7 integrin act: qHTS for Activators of Integrin-Mediated Alleviation for Muscular Dystrophy. alpha7betagal myoblasts, beta-gal FDG fluorescence, 48 h. hit rate 0.064% among 350,000. Potency, µM (top dose mostly 38.3 µM), inactives show at the highest dose activation, actives largely listed as activators;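 further: potency means the concentration at half of the fitted maximal effect; 100% = response of the positive control SU9516; nearly all actives have a fitted effect of over 60% in size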
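Alpha7betagal+/- myoblasts (passage 13) were plated 16-24 hr, then exposed to compounds (1:260 dilution of DMSO stock) for 48 hours at 37C. After MPER lysis, β-galactosidase reporter activity was read as FDG fluorescence (ex 480/em 540) after 30 minutes.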
N370S GC mod: qHTS Assay for Inhibitors and Activators of N370S glucocerebrosidase as a Potential Chaperone Treatment of Gaucher Disease; hit rate 0.092% among 330,000; AID 2101, 2009; Lysosomal acid glucosylceramidase (Homo sapiens), P04062; N370S GC spleen homogenate, 4MU-glucoside fluorescence; Potency, µM (top dose mostly 59.4 µM), without a hit: at the highest dose activity change, negative = inhibition, usual class: inhibitors;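 further: potency means the concentration at half of the fitted maximal effect; 0% = full enzyme activity and -100% = no enzyme basal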
CBFb-RUNX1 inh: qHTS Assay for Compounds Blocking the Interaction Between CBF-beta and RUNX1 for the Treatment of Acute Myeloid Leukemia; Runt-related transcription factor 1 (Homo sapiens) + Core-binding factor subunit beta …; Potency, µM (doses to about 59.8 µM), for inactives: at the top dose activity, negative = inhibition, usual class: inhibitors; 230,000 tested, under 10 active; AID 1477, 2009; AlphaScreen CBFb-His/RUNX1-biotin binding, biochemical; further: % of control where 0% means no effect
Target sequence (Q01196 whole entry, looked up): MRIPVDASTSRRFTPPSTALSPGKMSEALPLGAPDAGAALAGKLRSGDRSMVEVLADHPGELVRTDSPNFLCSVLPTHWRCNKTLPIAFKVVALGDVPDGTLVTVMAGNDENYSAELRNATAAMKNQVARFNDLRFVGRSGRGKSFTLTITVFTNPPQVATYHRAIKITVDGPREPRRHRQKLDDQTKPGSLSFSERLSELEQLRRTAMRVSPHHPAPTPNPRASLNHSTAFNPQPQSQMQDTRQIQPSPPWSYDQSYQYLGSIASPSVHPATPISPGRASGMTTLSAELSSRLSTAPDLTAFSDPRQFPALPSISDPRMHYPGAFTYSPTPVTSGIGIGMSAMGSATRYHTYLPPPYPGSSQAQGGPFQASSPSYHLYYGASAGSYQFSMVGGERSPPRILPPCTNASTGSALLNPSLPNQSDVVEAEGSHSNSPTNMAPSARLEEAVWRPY
Target sequence (Q13951 whole entry, looked up): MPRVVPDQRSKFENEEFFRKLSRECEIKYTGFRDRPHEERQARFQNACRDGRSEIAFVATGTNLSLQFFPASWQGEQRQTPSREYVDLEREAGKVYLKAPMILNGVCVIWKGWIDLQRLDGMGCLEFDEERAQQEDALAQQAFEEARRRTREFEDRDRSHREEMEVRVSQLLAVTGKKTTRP
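Room-temperature protein-protein interaction test with 30 nM each of His-tagged CBF-beta and biotinylated RUNX1, 15 min with compound, then 90 min with nickel plus streptavidin beads. Signal read in AlphaScreen mode.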
GRP78 ERSR act: qHTS for Inducers of the Endoplasmic Reticulum Stress Response (ERSR) in Human Glioma: qHTS; U87-MG GRP78 promoter luciferase reporter, 16 h; Potency, µM, for inactives: top-dose activation, actives largely listed as activators; hit rate 0.02% among 420,000; further: potency means the concentration at half of the fitted maximal effect; series mostly up to about 76 µM; % of control where 0% means no effect; nearly all actives have a fitted effect of over 35% in size
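Stably transfected U87-MG glioma cells carrying a GRP78-based luciferase sensor; 16 h compound incubation. Luminescence end-point read 10 min after Bright-Glo addition at room temperature.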
* hit, by the source's call; i = inactive; ? = inconclusive; . = no result given. Unless noted, the call rests on the fitted dose curve; in most records, active means well fitted curve in the direction sought with a large enough effect; inconclusive means small, poorly fitted or top-dose-only effect, or another doubt; inactive means no such curve, though single readings can be large; an effect the other way counts as inactive or inconclusive.

SMILES	ClpP mod	Anesthetic bind	a7 integrin act	N370S GC mod	CBFb-RUNX1 inh	GRP78 ERSR act
NC(=O)NOCc1ncc(C(F)(F)F)cc1Cl	28µM*	-10%	-3%	4%	7%	-4%
COc1cc([C@@H]2c3cc4c(cc3[C@@H](OC3OC5COC(C)OC5C(O)C3O)[C@H]3COC(=O)[C@H]23)OCO4)cc(OC)c1O (stereo partly drawn)	.	-1%	.	-16%	14%	-2%
Cc1ccc(S(=O)(=O)c2cn(C)c3cc(N4CCOCC4)c(F)cc3c2=O)cc1	-23%	-6%	-21%	-2%	.	1%
Cc1ccc(CN2[C@H]3CCCC[C@@H]3OCCS2(=O)=O)cc1	-2%	.	.	.	.	-3%
O=C(C[n+]1cccc2cccc(O)c21)c1ccc(Br)cc1	-1%	.	.	.	.	0%
COCCNc1nc(-c2ccccc2Cl)nc2ccccc12	.	.	.	7.9µM*	.	-7%
Cc1cc(SCC(=O)NC2(C#N)CCCCC2)nc2c(C)cccc12	32µM*	.	-9%	4%	.	-4%
c1ccc(-c2cc3ccccc3nc2N2CCCC2)cc1	28µM*	64%	-20%	0%	?	-5%
COc1cc(-c2cc(C)c3cccc(OC)c3n2)cc2c1OCCN(C(=O)CCn1ccc(C)n1)C2	.	.	.	.	.	-3%
CCOC(=O)C1CCN(C(=O)COC(=O)c2nc3nc(C)cc(C)n3n2)CC1	-3%	.	2%	-6%	.	-4%
COc1ccc(S(=O)(=O)N2CCN(C(=S)Nc3ccc(S(N)(=O)=O)cc3)CC2)cc1	18µM*	-19%	-11%	-15%	.	-4%
O=C1C2CCCCC2C(=O)N1c1ccc(S(=O)(=O)Nc2ncccn2)cc1 (stereo not drawn)	16µM*	-21%	24%	-2%	.	-4%
Cc1ccc2c(c1)c1cccc3c1n2CCN3CCC(N)=O	14µM*	-7%	11%	7%	-29%	3%
Cc1ccc2oc(-c3ccc(C)c(NC(=O)COc4ccccc4C)c3)nc2c1	?	.	.	.	.	5%
COCc1c(C(=O)NC2CCCC2)cnn1-c1nccc(-c2cc(C)sc2C)n1	.	.	.	.	.	5%
CC(=O)c1cccc(NC(=O)CC2SC(N3CCCCC3)=NC2=O)c1 (stereo not drawn)	-3%	?	-7%	-12%	6%	-2%
Cc1cnc(-c2nnc(N(C)C(=O)C3CCCO3)s2)cn1 (stereo not drawn)	28µM*	-9%	14%	6%	-2%	0%
CCN1CCCC1CNC(=O)c1cc2c(-c3cccc(OC)c3)nn(C)c2s1 (stereo not drawn)	32µM*	-11%	-50%	-7%	-4%	4%
COC1CCCCC1NS(=O)(=O)c1ccccc1 (stereo not drawn)	28µM*	-13%	4%	-4%	8%	-3%
Cc1cc(Cl)ccc1Nc1ncccc1C(N)=O	.	?	-8%	-27%	0%	6%
O=C(Oc1ccc(Br)cc1C(=S)N1CCCCC1)c1cc([N+](=O)[O-])cc([N+](=O)[O-])c1	1%	32µM*	-4%	8%	-4%	1%
COc1ccc(OC)c(CCNC(=O)c2cc3cccc4c3n2CCS4)c1	32µM*	74%	.	.	.	-3%
COc1cc(C=O)cc(OC)c1[N+](=O)[O-]	-2%	.	.	.	.	-3%
S=C(NCc1ccncc1)Nc1ccc(Br)cc1	-1%	0%	-18%	18µM*	.	-4%
O=C1CCCC2=C1C(c1cccs1)Nc1ccccc1N2 (stereo not drawn)	20µM*	-9%	2%	4%	-6%	-4%
SMILES	ClpP mod	Anesthetic bind	a7 integrin act	N370S GC mod	CBFb-RUNX1 inh	GRP78 ERSR act
CCN(CC)c1nn2c(=O)c(C(=O)NCc3ccc(F)cc3)cnc2s1	?	0%	.	.	.	1%
COc1cc(CN2CCC3(CC2)CC3C(=O)Nc2ccc3sc(C)nc3c2)ccc1F (stereo not drawn)	.	.	.	.	.	-6%
COc1ccc(C(=O)Nc2scc(-c3ccc(Cl)cc3Cl)c2C(N)=O)cc1	28µM*	-2%	21%	0%	1%	1%
CCCCCCCCCCCCCCCCOC[C@H](COP(=O)([O-])OCC[N+](C)(C)C)OC(=O)CCCCCCCC(=O)O	.	-13%	.	-7%	-7%	-7%
CNc1oc(-c2ccc(Cl)cc2)nc1P(=O)(c1ccccc1)c1ccccc1	28µM*	167%	-3%	30%	2%	3%
O=C(CCS(=O)(=O)c1nc(-c2cccs2)cc(C(F)(F)F)n1)Nc1cc(Br)ccc1O	4%	-20%	.	.	.	-11%
Cc1ccc(C)c(-n2c(-c3csc(C)c3)n[nH]c2=S)c1	?	-14%	24%	7%	-1%	-4%
CCOc1ccc(CNc2ccc3c(c2)ncn3C)cc1	32µM*	-2%	-39%	-4%	-6%	-5%
Cc1cc(N2CCN(c3ccc(F)cc3)CC2)n2cnnc2n1	2%	-12%	.	.	.	-2%
O=C(Nc1ccc(-c2nc3ncccc3o2)cc1)c1ccco1	28µM*	3%	7%	6%	-7%	2%
Nc1nonc1-n1nnc(C(=O)N/N=C/c2ccc(Br)cc2)c1-c1ccc2c(c1)OCO2	25µM*	-15%	?	8%	.	-2%
CC(C)c1ccc(NC(=O)CSc2nnc(-c3ccccn3)n2C)cc1	28µM*	?	13%	4%	0%	-2%
Cc1csc(NC(=O)CSc2nnc(-c3ccc(S(=O)(=O)N4CCCC4)cc3)o2)n1	28µM*	-20%	-21%	-2%	4%	3%
C=C[C@@H]1c2cc(C)ccc2N(S(=O)(=O)c2ccc(C)cc2)[C@H](c2ccc(C(=O)OC)cc2)C1(C#N)C#N	-3%	.	.	.	.	-3%
Nc1c(NC/C=C\COc2cc(CN3CCCCC3)ccn2)c(=O)c1=O	.	.	.	.	.	-1%
Cc1ccc2nc(N3CCN(c4cccc(C)c4C)CC3)c3nncn3c2c1	-4%	-12%	.	.	.	-2%
Cc1ccc(CNc2nc(CN3CCCCC3c3cccnc3)nc3ccccc23)o1 (stereo not drawn)	.	.	.	.	.	-9%
O=C(C[N+]12CN3CN(CN(C3)C1)C2)c1ccc(Br)cc1	-3%	.	.	.	.	0%

From PubChem
